Bioassay records deposited in PubChem by National Center for Advancing Translational Sciences (NCATS).
Only some compounds are listed: those with a hit (about 19% of all), similar ones and a draw of the others.
IL1B secr inh – inflammasome signaling inhibition, IL-1 beta readout. 360,000 tested, 4.7% active. activity change, % at 57.5 µM. AID 743279. THP-1 LPS/ATP IL-1B secretion, AlphaLISA, 16 h; active compounds read low; in the data active = activity change below about -50%; inconclusive = mostly about -30% to -49%
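Secreted IL-1B measured by AlphaLISA bead assay after 16 h compound exposure of THP-1 cells; compounds (final up to 57.5 uM) added 1 h before LPS (250 ng/mL) and ATP (1.25 mM) stimulation; lower signal means less secretion.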
TDP1 cell CPT – growth inhibition of DT40 Tdp1-/-;hTDP1 cells with camptothecin (screen for TDP1 inhibitors) | chicken DT40 Tdp1-/-;hTDP1 cells + 20 nM CPT, ATP luminescence, 48 h | Potency, µM (doses to about 46.2 µM), inactives show top-dose activity change, negative = growth inhibition, hits mostly inhibitors | 420,000 tested, 12% active | AID 686979; also: potency is read from the fitted curve at half-maximal effect; nearly all actives have a fitted effect of over 55% in size
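Chicken DT40 Tdp1-/- cells complemented with human TDP1, 400 cells/well, exposed to compounds plus 20 nM camptothecin for at least 48 h at 37 C; viability read as ATP content by CellTiter-Glo luminescence.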
uPA generation – cell surface uPA generation inhibition | 330,000 tested, 0.31% active | AID 540303 | Potency, µM (top dose mostly 38.3 µM), inactives show top-dose activity change, negative = inhibition, hits mostly inhibitors | cell surface uPA generation assay, qHTS; active = well fitted inhibition curve with a large enough effect; inconclusive = small, poorly fitted or top-dose-only effect; inactive = no such curve, though single readings can be large or run the other way; tested in mouse RAW 264.7 cells; also: potency is read from the fitted curve at half-maximal effect; nearly all actives have a fitted effect of over 55% in size
TDP1 cell noCPT – qHTS for Inhibitors of human tyrosyl-DNA phosphodiesterase 1 (TDP1): qHTS in cells in absence of CPT | AID 686978, 2013 | 420,000 tested, 15% active | Potency, µM (series often up to 46.2 µM), for inactives: at the top dose activity change, negative = growth inhibition, usual class: inhibitors | DT40 Tdp1-/- hTDP1 cells, no CPT, ATP luminescence, 48 h; also: potency is read from the fitted curve at half-maximal effect; nearly all actives have a fitted effect of over 55% in size
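A cellular qHTS used chicken DT40 cells lacking endogenous Tdp1 but carrying stably transfected human TDP1. Compounds were applied without camptothecin, and cell growth kinetics were judged by ATP-dependent luminescence after ≥48 hr.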
HT1080 IDH1KD tx – toxicity to HT-1080 IDH1 knockdown cells (counter line); AID 686971; Potency, µM (highest dose often 46.1 µM), inactives show at the top dose activity, negative = toxicity, most hits filed as cytotoxic; HT-1080 IDH1 knockdown viability, ATP luminescence, 48 h; 360,000 tested, 2% active;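 also: potency is read from the fitted curve at half-maximal effect; 0% = DMSO wells and -100% = cell-free medium wells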
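HT-1080-IDH1KD cells (IDH1 knocked down), 750/well in RPMI with 5% FBS, treated with compound 48 h at 37 degrees C. Viability by CellTiter-Glo luminescence, normalised to DMSO and no-cell wells; concentration-response curves classed.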
HT1080-NT tox – kills 2HG-producing HT-1080-NT fibrosarcoma cells; HT-1080-NT fibrosarcoma viability, CellTiter-Glo ATP luminescence, 48 h; Potency, µM (highest dose often 46.1 µM), without a hit: top-dose activity, negative = less viability, hits mostly cytotoxic; 360,000 tested, 1.6% active; AID 686970;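 also: NT is the 2HG producing partner of a matched IDH1 knockdown line; potency is read from the fitted curve at half-maximal effect; 0% = DMSO-treated cells and -100% = media-only wells without cells; nearly all actives have a fitted effect of over 55% in size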
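Compounds were tested in concentration-response format on HT-1080-NT cells for 48 hours at 37 degrees C. Cell viability came from CellTiter-Glo luminescence; curves were classified by r2, response magnitude and activity.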
* hit, by the source's call; ? = inconclusive; / = not tested or not shown; [ ] = dose if it differs, or a comment. Unless noted, calls follow the shape of the dose curve; as a rule, active = well fitted curve in the direction sought with a large enough effect; inconclusive = small, poorly fitted or top-dose-only effect, or another doubt; inactive = no such curve, though single readings can be large; an effect the other way counts as inactive or inconclusive. Unless noted, % is scaled to controls: 0 for no effect and ±100 for the full control effect.

SMILES	IL1B secr inh	TDP1 cell CPT	uPA generation	TDP1 cell noCPT	HT1080 IDH1KD tx	HT1080-NT tox
CC(C)(C)c1ccc(OCC(=O)N/N=C/c2cc(Br)ccc2OC(=O)c2ccco2)cc1	43	4.6µM*	3%	4.1µM*	7%	8%
CC(C)c1ccc(NC(=O)c2cc(Br)ccc2Br)cc1	-17	?	3%	26µM*	0%	-11%
COC(=O)C1CCCCN1Cc1ccc2c(c1)CN(C(=O)c1cc(C)nc3cc(F)ccc13)CCO2 (stereo not drawn)	/	11%[9.04 µM]	/	?	/	/
CC(Oc1ccccc1F)C(=O)NNC(=O)CCNC(=O)c1ccccc1Cl (stereo not drawn)	-9	-28%	14%	-5%	-10%	-2%
O=C(NCc1ccc(N2CCCC2=O)cc1)c1cc(COc2c(F)cccc2F)on1	-13	?	-3%	?	7%	3%
COc1ccc(-c2cc(C(=O)N(C)CC(=O)Nc3ccccc3C(F)(F)F)c3ccccc3n2)cc1OC	-16	21µM*	4%	4.1µM*	-28%	?
COc1ccccc1CNC(=O)c1c(N)n(CCCN2CCOCC2)c2nc3ccccc3nc12	?	?	-11%	?	-3%	7%
Cc1ccc(C)c(Nc2nn3c(=O)c4ccc(C(=O)N(C)Cc5ccccc5)cc4nc3s2)c1	/	9.2µM*	/	21µM*	/	/
O=C(NCc1ccccc1)C(c1ccccc1F)n1c(=O)c(-c2ccccc2)nc2ccccc21 (stereo not drawn)	-15	16µM*	/	?	-8%	-14%
Cc1sc2cc3c(c(C(=O)c4ccccc4)[n+]2c1C)-c1cccc2cccc-3c12	-97*	1µM*	-20%	1.3µM*	8.2µM*	8.2µM*
COc1cccc(N2CCN(CC(=O)Nc3ccc(S(=O)(=O)N4CCCCCC4)cc3)CC2)c1	39	?	-4%	13µM*	-14%	0%
O=C(NCC(c1ccco1)N1CCCC1)c1sc2ccccc2c1Cl (stereo not drawn)	13	?	-1%	21µM*	-1%	0%
COc1ccccc1CNc1ncncc1-c1cccc(C#N)c1	/	-16%	/	-17%	/	/
O=S(=O)(N/N=C1/CC(c2ccccc2)Oc2ccccc21)c1ccc(Br)cc1 (stereo not drawn)	2	?	2%	?	-23%	-12%
COc1ccc(OC)c2sc(NNC(=O)C3COc4ccccc4O3)nc12 (stereo not drawn)	-8	15µM*	28%	?	-19%	-3%
CCCCCN(C(=O)CCC(=O)OCC(=O)N(C)c1ccccc1)c1c(N)n(CCCC)c(=O)[nH]c1=O	-5	-12%	14%	2%	-10%	-3%
CCOC(=O)c1sc2ccccc2c1S(=O)(=O)Nc1ccc(CC)cc1	/	?	/	23µM*	/	/
O=C(CN1CCN(C(c2ccccc2)c2ccccc2)CC1)NC(=O)NCc1ccco1	-6	21µM*	-2%	?	-26%	-13%
C/C(=N\NC(=O)c1cccc(Br)c1)c1ccccn1	-15	0.73µM*	9%	0.92µM*	?	?
CN(CC(=O)NCc1ccc(F)cc1)S(=O)(=O)c1ccc2[nH]c3c(c2c1)CCCC3	/	21µM*	/	18µM*	/	/
CCCCOc1cccc(C(=O)N(Cc2ccccc2)C2CCS(=O)(=O)C2)c1 (stereo not drawn)	-11	13µM*	15%	15µM*	-14%	-8%
COc1ccccc1NC(=O)c1c(N=Cc2c(O)ccc3ccccc23)cnn1C	61	8.2µM*	2%	6.5µM*	5.8µM*	8.2µM*
CCOc1cccc(C(=O)N(Cc2ccc(CC)cc2)C2CCS(=O)(=O)C2)c1 (stereo not drawn)	/	18µM*	/	?	/	/
Cc1ccc(Cn2c(SCC(=O)NCc3ccco3)nc3ccsc3c2=O)cc1	-11	?	/	-16%	-15%	-3%
Nn1cnnc1N/N=C/c1ccccc1C(F)(F)F	4	-10%	-3%	-7%	0%	2%
SMILES	IL1B secr inh	TDP1 cell CPT	uPA generation	TDP1 cell noCPT	HT1080 IDH1KD tx	HT1080-NT tox
CC(=O)N/N=C/c1ccc(OCCOc2ccc(Br)cc2)cc1	-10	-9%	8%	-16%	10%	6%
C[C@@H]1CN([C@@H](C)CO)C(=O)c2cc(Br)cnc2O[C@H]1CN(C)C(=O)c1ccc2c(c1)OCO2	14	-3%	/	1%	1%	0%
COc1ccccc1Sc1nc(-c2ccccc2)ncc1OC	22	?	3%	21µM*	-14%	1%
CN(C)CCCN1C(=O)c2cccc3c([N+](=O)[O-])ccc(c23)C1=O	-51*	2.3µM*	-11%	2.3µM*	5.8µM*	?
CC1CC(C)CN(c2ncc3c(n2)CC(c2ccccc2Cl)CC3=O)C1 (stereo not drawn)	-9	?	6%	21µM*	9%	7%
CCCCN(C)C(=O)c1ccc2c(=O)n3nc(Nc4cc(C)ccc4C)sc3nc2c1	/	13µM*	/	12µM*	/	/
COC(=O)[C@@]1(Sc2ccc(C)cc2)CC(=O)N(C(=O)c2ccccc2)[C@@H]1c1ccccc1	-8	?	/	?	-18%	-1%
CCN1CCN(C(=O)c2cc(NC(=O)COC)cc3nc(-c4ccncc4)n(C)c23)CC1	/	-2%	/	17%	/	/
O=C(c1ccc2c(c1)N(Cc1ccccc1F)C(=O)c1ccccc1S2(=O)=O)N1CCN(c2ccccn2)CC1	/	26µM*	/	21µM*	/	/
FC(F)Oc1ccc(NC(=S)NCc2ccccc2)cc1Cl	-89*	16µM*	/	?	?	?
Cc1c2cnn(-c3ccccc3)c(=O)c2c(C)n1CC(=O)NCc1ccccc1	/	?	/	-29%	/	/
Cc1c[nH]c2ccccc12	-2	6%	?	-15%	-1%	17%
FC(F)(F)c1cc(Cl)c2nc(-c3ccccc3)c(Cc3ccccc3)n2c1	0	-21%	/	3%	13%	22%
CN1C(=O)C(C)(C)N(C(=O)c2cccc([N+](=O)[O-])c2)c2ccccc21	-14	4%	2%	0%	2%	1%
Cc1cc(NC(=O)c2cc(-c3ccncc3)nc3c(C)cccc23)no1	37	4.1µM*	-13%	2.9µM*	3.7µM*	5.8µM*
CNC(=O)C1CCC(Cn2c(=O)c3sccc3n(CC(=O)N3CCCC(C)C3)c2=O)CC1 (stereo not drawn)	/	-4%	/	3%	/	/
